# Experimental data as given in PubChem BioAssay AID1030 (National Center for Advancing Translational Sciences (NCATS), 2008).
# The campaign covered roughly 220,000 compounds. About 16,000 (7.3%) were called active. About 25% were inconclusive and are not listed. Calls follow the shape of the dose curve; as a rule, active = well fitted inhibition curve with a large enough effect (not every such curve was filed as active); inconclusive = small, poorly fitted or top-dose-only effect, or another doubt; inactive = no such curve, though single readings can be large or run the other way. The list comes from a sample in which actives are over-represented; it also holds similar structures and randomly drawn compounds.
# Molecular target: Aldehyde dehydrogenase 1A1 (Homo sapiens) (UniProt P00352)
# Sequence (P00352 whole entry, looked up): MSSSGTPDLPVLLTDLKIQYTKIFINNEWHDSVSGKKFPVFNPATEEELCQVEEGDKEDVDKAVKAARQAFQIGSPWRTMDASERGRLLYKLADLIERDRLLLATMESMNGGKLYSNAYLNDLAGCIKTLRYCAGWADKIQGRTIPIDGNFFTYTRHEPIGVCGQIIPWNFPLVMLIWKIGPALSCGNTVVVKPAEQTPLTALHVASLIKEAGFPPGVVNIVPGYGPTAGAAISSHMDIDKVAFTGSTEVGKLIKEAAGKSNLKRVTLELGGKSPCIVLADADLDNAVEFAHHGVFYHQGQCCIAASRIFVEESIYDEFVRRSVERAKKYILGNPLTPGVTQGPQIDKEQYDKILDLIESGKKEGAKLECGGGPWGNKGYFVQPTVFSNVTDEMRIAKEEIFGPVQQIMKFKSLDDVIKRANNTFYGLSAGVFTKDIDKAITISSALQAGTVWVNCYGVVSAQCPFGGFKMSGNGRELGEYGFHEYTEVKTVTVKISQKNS
# Test: qHTS Assay for Inhibitors of Aldehyde Dehydrogenase 1 (ALDH1A1);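 as to activity, negative = inhibition: plate controls were no enzyme wells and a reference inhibitor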
# Details: Purified ALDH1A1, NADH fluorescence, propionaldehyde substrate; series mostly up to 75.3 µM; activity, negative = inhibition: at the top concentration
# Potency is read from the fitted curve at half-maximal effect.
Compound,"activity, negative = inhibition",Potency
CCC(=O)Nc1cccc(NC(=O)CSc2nnc(-c3ccc(NS(C)(=O)=O)cc3)n2C)c1,5.23% (inactive),–
COc1ccc([N+](=O)[O-])cc1C1NN=C(c2cccc3ccccc23)S1 (stereo not drawn),–,10 µM (active)
Cc1nc(N)[nH]c(=O)c1Oc1cccc(C(F)(F)F)c1,11.3% (inactive),–
COCCCNC(=O)c1ccc(CNS(=O)(=O)c2ccc(NC(C)=O)cc2)cc1,–,4.47 µM (active)
Cc1cc(CNCc2c(C(=O)N(C)Cc3ccccc3)nc3ccccn23)nn1C,-8.13% (inactive),–
CC(=O)Nc1ccc(Nc2c([N+](=O)[O-])cc(S(C)(=O)=O)cc2[N+](=O)[O-])cc1,1.36% (inactive),–
CSc1nc(C)nc(C2CC2)c1C#N,-9.62% (inactive),–
O=C(Nn1cnc2ccccc2c1=O)c1ccc([N+](=O)[O-])cc1Cl,2.25% (inactive),–
COc1cccc(-n2c(Cc3cc(=O)[nH]c(=O)[nH]3)nnc2SCC(=O)Nc2ccccc2)c1,-2.15% (inactive),–
Cc1ccc(C)c(Cn2cnc3c(oc4ccccc43)c2=O)c1,2.37% (inactive),–
CC(=O)N1CCN(S(=O)(=O)c2c(F)cc(F)c(Cl)c2F)CC1,8.19% (inactive),–
CC(=O)NCCn1c(SCC(=O)Nc2ccc(C)cc2)nc2ccccc2c1=O,1.03% (inactive),–
Oc1cccc(C2c3[nH]c4ccccc4c3CCN2Cc2cnn(-c3ccccc3)c2)c1 (stereo not drawn),-2.31% (inactive),–
CCC(C(=O)Nc1ccc(C(C)C)cc1)c1ccccc1 (stereo not drawn),-0.407% (inactive),–
O=C(N/N=C/c1ccc(OCc2ccccc2)cc1)c1ccc(O)cc1,12.2% (inactive),–
COc1ccc(-n2nc3c(c2NC(=O)c2ccc(N4C(=O)CCC4=O)cc2)CSC3)cc1,-1.08% (inactive),–
COC(=O)C/C=C/[C@@H](C)[C@H](NC(=O)OCC(Cl)(Cl)Cl)c1ccccc1,8.6% (inactive),–
Cc1cn(C2OC[C@@H](O)[C@@H]2CO)c(=O)[nH]c1=O (stereo partly drawn),9.87% (inactive),–
CCCSc1nsc(N)n1,–,20 µM (active)
Nc1nc(SCC(=O)N2CCN(S(=O)(=O)c3ccc(Cl)cc3)CC2)n[nH]1,-13.4% (inactive),–
CCc1ccc(Oc2coc3cc(OC(=O)c4cc5ccccc5oc4=O)ccc3c2=O)cc1,1.39% (inactive),–
Cc1ccc(NC(=O)c2csc3c2CCCC3)cc1,–,20 µM (active)
CC(=O)COc1ccc2c(-c3ccccc3)cc(=O)oc2c1,–,6.31 µM (active)
Cc1ccc(C(=O)NCC(=O)O)s1,–,inactive
Cc1nn(CC#N)c(=O)n1N(C)c1ncc(C(F)(F)F)cc1Cl,0.785% (inactive),–
COc1cccc(C(=O)Oc2cc(C)[nH]c(=O)c2[N+](=O)[O-])c1,10.8% (inactive),–
CCn1c(=O)cc(SCC(=O)NCc2ccc3c(c2)OCO3)c2ccccc21,4.8% (inactive),–
Fc1ccc(NC(=S)N2CCc3[nH]c4ccccc4c3C2)cc1,10.1% (inactive),–
